The values below come from PubChem BioAssay AID624101 (Broad Institute, 2012).

In all, about 70,000 compounds went through this assay and about 120 (0.17%) were called active. The sample as a whole holds a higher share of actives than the screen did. Unmarked numbers belong to inactive results. No stated cut-off is given here; in the data, active means inhibition above about 34%; inconclusive means no clear call, values can overlap the other calls; inactive means below about 11%.

The target in this experiment is Isocitrate dehydrogenase [NADP] cytoplasmic (Homo sapiens) (UniProt O75874). As to the kind of experiment: PubChem AID 624101.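 Further: 0% = DMSO and 100% = no enzyme.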 To be noted: IDH1 R132H reductase, diaphorase/resazurin fluorescence, 60 min; at 10 µM; hits give high values.
Chain of Isocitrate dehydrogenase [NADP] cytoplasmic (Homo sapiens) (O75874 whole entry R132H): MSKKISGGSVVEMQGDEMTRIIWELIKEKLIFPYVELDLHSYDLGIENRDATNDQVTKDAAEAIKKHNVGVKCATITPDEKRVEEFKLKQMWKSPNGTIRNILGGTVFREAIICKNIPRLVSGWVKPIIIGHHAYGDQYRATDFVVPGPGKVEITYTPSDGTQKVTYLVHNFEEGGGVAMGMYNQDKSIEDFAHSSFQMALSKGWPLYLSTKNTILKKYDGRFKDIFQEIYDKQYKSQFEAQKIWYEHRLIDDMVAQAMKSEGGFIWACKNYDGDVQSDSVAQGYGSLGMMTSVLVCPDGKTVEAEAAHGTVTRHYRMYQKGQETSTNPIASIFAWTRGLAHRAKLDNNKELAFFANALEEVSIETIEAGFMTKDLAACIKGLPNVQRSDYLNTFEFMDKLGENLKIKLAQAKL
Regarding `O=C(NCC[C@@H]1CC[C@H](NC(=O)C2CC2)[C@@H](CO)O1)c1cc(Cl)cc(Cl)c1`, the inhibition was 0.406%.

Consider `O=C(O)C[C@@H]1C[C@@H]2c3cc(NC(=O)NC4CCCC4)ccc3O[C@@H]2[C@H](CO)O1`, for which the inhibition was -0.0525%.

As for `COc1cccc(-c2cn(CC[C@H]3CC[C@H](NC(=O)CN(C)C)[C@H](CO)O3)nn2)c1`, the inhibition was -0.376%.

Take `CN(C)C(=O)C[C@@H]1C[C@@H]2c3cc(NC(=O)c4ccc5c(c4)OCO5)ccc3O[C@@H]2[C@H](CO)O1`: the inhibition is -0.927%.

On to `CCC(=O)Nc1ccc2c(c1)C(=O)N(C)C[C@H](OC)[C@H](C)CN(Cc1ccccc1F)[C@H](C)CO2`, for which the inhibition was 0.217%.

With `C/C=C/c1ccc2c(c1)O[C@@H](CN(C)C(=O)Cc1ccccc1)[C@H](C)CN([C@@H](C)CO)S2(=O)=O`, the inhibition was 0.0005%.

Regarding `O=C(Nc1ccc(C(F)(F)F)cc1)N[C@@H]1CC[C@H](CCNC(=O)c2ccccc2F)O[C@H]1CO`, the inhibition is 0.069%.

With `Cc1ccc(S(=O)(=O)NCC[C@@H]2CC[C@H](NC(=O)c3ccccn3)[C@H](CO)O2)cc1`, the inhibition is -0.387%.

On to `O=C(C[C@@H]1CC[C@@H](NC(=O)C2CCOCC2)[C@H](CO)O1)Nc1ccc(-c2ccccc2)cc1`, for which the inhibition is 0.222%.

For `O=C(NCCCn1ccnc1)c1cnn2c(C(F)(F)F)cc(-c3ccccc3)nc12`, the inhibition was 42.5% (active).

Take `CNC[C@H]1Oc2cc(C#Cc3ccccc3)ccc2S(=O)(=O)N([C@@H](C)CO)C[C@@H]1C`: the inhibition is 4.92%.

For the compound `O=C(C[C@@H]1C[C@@H]2c3cc(NS(=O)(=O)c4ccc(F)cc4)ccc3O[C@@H]2[C@H](CO)O1)N1CCCCC1`, the inhibition is 0.296%.

`COc1cccc(-c2ccc3c(c2)O[C@H](CN(C)C(=O)C2CCOCC2)[C@H](C)CN([C@H](C)CO)S3(=O)=O)c1`: the inhibition was -1.58%.

`O=C(N[C@H]1CC[C@H](CCNS(=O)(=O)c2ccc(F)cc2)O[C@H]1CO)C1CCC1`: the inhibition was -0.096%.

Turning to `COc1ccc(C(=O)Nc2ccc3c(c2)C(=O)N(C)C[C@@H](OC)[C@H](C)CN(C(C)=O)[C@@H](C)CO3)cc1`, the inhibition is 0.119%.

In the case of `C[C@@H](NC(=O)C[C@@H]1C=C[C@@H](NC(=O)CN2CCOCC2)[C@H](CO)O1)c1ccccc1`, the inhibition was 0.081%.

Regarding `Cc1ccc(S(=O)(=O)N[C@H]2CC[C@H](CC(=O)NCc3ccccc3F)O[C@@H]2CO)cc1`, the inhibition is -0.113%.

As for `C[C@@H]1CN([C@H](C)CO)S(=O)(=O)c2ccc(C3=CCCC3)cc2O[C@H]1CN(C)C(=O)c1ccccc1`, the inhibition is 1.4%.

Turning to `O=C(N[C@H]1C=C[C@@H](CC(=O)N2CCCCC2)O[C@@H]1CO)c1ccc2c(c1)OCO2`, the inhibition was -0.0205%.

In the case of `O=S(=O)(N[C@@H]1CC[C@H](CCn2cc(C3(O)CCCC3)nn2)O[C@@H]1CO)c1ccc(Cl)cc1`, the inhibition is 0.461%.

Consider `CO[C@@H]1CN(C)C(=O)c2ccc(NC(=O)C3CC3)cc2OC[C@H](C)N(C(=O)c2ccccc2)C[C@@H]1C`, for which the inhibition was 0.146%.

With `O=C(C[C@@H]1C[C@H]2c3cc(NC(=O)C4CCOCC4)ccc3O[C@H]2[C@@H](CO)O1)NCCN1CCCCC1`, the inhibition was -0.003%.

As to `CO[C@H]1CN(C)C(=O)c2cc(NC(=O)c3ccccc3)ccc2OC[C@H](C)NC[C@H]1C`, the inhibition was 0.304%.

As to `O=C(C[C@@H]1C[C@@H]2c3cc(NC(=O)C4CCOCC4)ccc3O[C@@H]2[C@H](CO)O1)NCc1ccncc1`, the inhibition is -0.106%.

On to `CO[C@H]1CN(C)C(=O)c2ccc(NC(=O)c3cc(C)on3)cc2OC[C@H](C)N(C)C[C@H]1C`, for which the inhibition is 0.444%.

With `C[C@@H]1CN([C@@H](C)CO)C(=O)c2cc(-c3ccccc3F)cnc2O[C@H]1CN(C)C(=O)C1CC1`, the inhibition was 0.564%.

Regarding `C[C@@H]1CN([C@H](C)CO)C(=O)c2cc(-c3ccccc3)cnc2O[C@H]1CN(C)C(=O)Nc1ccccc1`, the inhibition was -0.031%.

For `CN1CCN(C(=O)C[C@@H]2C[C@H]3c4cc(NC(=O)NC5CCCC5)ccc4O[C@H]3[C@H](CO)O2)CC1`, the inhibition is -0.193%.

As for `O=C(N[C@@H]1CC[C@@H](CCNS(=O)(=O)c2ccccc2Cl)O[C@@H]1CO)c1ccccc1`, the inhibition is -0.485%.

For the compound `C[C@@H]1CN([C@H](C)CO)C(=O)c2cc(-c3ccc(C(=O)N(C)C)cc3)cnc2O[C@H]1CN(C)C(=O)C1CC1`, the inhibition is -0.906%.

As to `Cc1noc(C)c1S(=O)(=O)Nc1ccc2c(c1)C(=O)N([C@H](C)CO)C[C@H](C)[C@H](CN(C)S(C)(=O)=O)OCCCC[C@H](C)O2`, the inhibition was 2.45%.

On to `COCC(=O)Nc1ccc2c(c1)OC[C@@H](C)N(C(=O)c1ccncc1)C[C@@H](C)[C@@H](OC)CN(C)C2=O`, for which the inhibition is -0.0035%.

As for `CC(C)NC(=O)N[C@H]1CC[C@H](CC(=O)NC2Cc3ccccc3C2)O[C@H]1CO`, the inhibition is 0.112%.

Consider `CCC(=O)N(C)C[C@@H]1Oc2ncc(-c3ccccc3OC)cc2C(=O)N([C@@H](C)CO)C[C@@H]1C`, for which the inhibition was -0.321%.

For the compound `COc1cccc(S(=O)(=O)Nc2ccc3c(c2)C(=O)N(C)C[C@@H](OC)[C@H](C)CN(C(=O)Cc2cccnc2)[C@H](C)CO3)c1`, the inhibition was 0.018%.

For `CO[C@@H]1CN(C)C(=O)c2cc(NC(=O)C3CC3)ccc2OC[C@@H](C)N(C(=O)c2ccncc2)C[C@H]1C`, the inhibition is 0.284%.

For `O=C(N[C@H]1CC[C@@H](CCNS(=O)(=O)c2ccccc2)O[C@H]1CO)c1cccnc1`, the inhibition is -0.222%.

For the compound `C[C@@H]1CN([C@@H](C)CO)S(=O)(=O)c2ccc(C#Cc3ccncc3)cc2O[C@@H]1CN(C)S(=O)(=O)c1ccccc1`, the inhibition was -0.653%.

As to `O=C(C[C@@H]1CC[C@H](NS(=O)(=O)c2cccc(F)c2)[C@H](CO)O1)N1CCCCC1`, the inhibition is 0.0905%.

`CS(=O)(=O)Nc1ccc2c(c1)[C@H]1C[C@H](CC(=O)NCc3ccc(Cl)cc3)O[C@@H](CO)[C@H]1O2`: the inhibition was -0.335%.

Regarding `O=C(Nc1cccc(Cl)c1)N[C@H]1CC[C@H](CCNC(=O)C2CCOCC2)O[C@H]1CO`, the inhibition was 0.082%.

On to `CN(C)C(=O)C[C@@H]1CC[C@@H](NS(=O)(=O)c2ccccc2)[C@H](CO)O1`, for which the inhibition is -0.243%.

For the compound `COCC(=O)Nc1ccc2c(c1)OC[C@H](C)N(C(=O)COC)C[C@@H](C)[C@H](OC)CN(C)C2=O`, the inhibition was -0.0515%.

`CO[C@H]1CN(C)C(=O)c2ccc(NC(=O)NC(C)C)cc2OC[C@H](C)N(Cc2cncnc2)C[C@@H]1C`: the inhibition is 0.214%.

For the compound `CO[C@H]1CN(C)C(=O)c2cc(NC(C)=O)ccc2OC[C@H](C)N(C(=O)C2CC2)C[C@H]1C`, the inhibition was -0.354%.

As to `O=C(Cc1ccncc1)NCC[C@H]1CC[C@@H](NC(=O)Nc2ccc(Cl)cc2)[C@@H](CO)O1`, the inhibition is 0.092%.

`C[C@@H]1CCCCO[C@@H](CN(C)C(=O)Nc2ccc(C(F)(F)F)cc2)[C@H](C)CN([C@H](C)CO)C(=O)c2cc(NC(=O)C3CCCCC3)ccc2O1`: the inhibition was 1.02%.

Turning to `COCC(=O)Nc1ccc2c(c1)[C@H]1C[C@H](CC(=O)OC)O[C@@H](CO)[C@H]1O2`, the inhibition is -0.0115%.

`C/C=C/c1cnc2c(c1)C(=O)N([C@H](C)CO)C[C@H](C)[C@H](CN(C)C(=O)c1cccc(F)c1)O2`: the inhibition was 0.473%.

Consider `COc1cccc(CNC(=O)c2cc3c(c(-c4cccc(-c5ccc(C#N)cc5)c4)n2)[C@@H](CCO)N([S@](=O)C(C)(C)C)C3)c1`, for which the inhibition is 0.432%.

Take `CO[C@@H]1CN(C)C(=O)c2cc(NC(=O)c3ccc(F)cc3)ccc2OC[C@H](C)N(C(=O)CN(C)C)C[C@H]1C`: the inhibition was -0.235%.

Take `O=C(C[C@H]1C=C[C@@H](NC(=O)NC2CCCCC2)[C@@H](CO)O1)NCc1ccc(Cl)cc1`: the inhibition was 0.05%.

Take `C[C@@H]1CN([C@@H](C)CO)S(=O)(=O)c2ccc(C#CCC3CCCC3)cc2O[C@@H]1CN(C)C`: the inhibition was -1.79%.

Consider `C[C@H](NC(=O)C[C@@H]1CC[C@@H](NC(=O)Cc2ccccn2)[C@@H](CO)O1)c1ccccc1`, for which the inhibition is 0.0085%.

For `COCc1cn(CC[C@H]2CC[C@H](NC(=O)c3ccncc3)[C@H](CO)O2)nn1`, the inhibition was 0.111%.

For `CO[C@H]1CN(C)C(=O)c2ccc(NS(=O)(=O)c3ccccc3C)cc2OC[C@H](C)NC[C@H]1C`, the inhibition was -0.186%.

`C[C@H](NC(=O)N(C)C[C@@H]1OCc2ccccc2-c2ccccc2C(=O)N([C@H](C)CO)C[C@@H]1C)c1ccccc1`: the inhibition is -1.38%.

Turning to `C/C=C/c1ccc2c(c1)O[C@H](CN(C)C(=O)Cc1cccnc1)[C@@H](C)CN([C@H](C)CO)S2(=O)=O`, the inhibition is 9.7%.

For the compound `CO[C@@H]1CN(C)C(=O)c2ccc(NC(=O)Nc3ccccc3)cc2OC[C@@H](C)N(C(=O)Nc2c(C)noc2C)C[C@@H]1C`, the inhibition is -0.183%.

For the compound `CCCc1cn(CC[C@@H]2CC[C@@H](NS(=O)(=O)c3ccccc3Cl)[C@@H](CO)O2)nn1`, the inhibition was -0.18%.

Consider `CN1CCN(C(=O)C[C@H]2C[C@@H]3c4cc(NC(=O)NC5CCCC5)ccc4O[C@@H]3[C@@H](CO)O2)CC1`, for which the inhibition is 0.0955%.

Take `CO[C@@H]1CN(C)C(=O)c2cc(NC(C)=O)ccc2OC[C@H](C)N(Cc2ccccc2F)C[C@@H]1C`: the inhibition is -0.198%.

`COCC(=O)Nc1ccc2c(c1)C(=O)N(C)C[C@@H](OC)[C@@H](C)CN(C(=O)c1ccccc1)[C@@H](C)CO2`: the inhibition is 0.0325%.

As for `CCCNC(=O)Nc1ccc2c(c1)C(=O)N(C)C[C@@H](OC)[C@@H](C)CN(C)[C@@H](C)CO2`, the inhibition was -0.291%.

On to `CCC(=O)Nc1ccc2c(c1)C(=O)N(C)C[C@@H](OC)[C@H](C)CN(Cc1ccccc1C(=O)O)[C@@H](C)CO2`, for which the inhibition is -0.502%.
